From the supplement of paper PMC7156485
± gives the standard deviation of the averaged measurements.

test system: TDF; assay: cell number relative to DMSO (% of DMSO); higher = more cells (less growth inhibition / toxicity); conditions: concentration: 10 µM; 24 h
Outline: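 For HCC1569 and TDF cells, compounds at 10 µM were applied for 24 h at 37 °C in triplicate in 384-well plates. Cells were fixed in 3.7% formaldehyde, stained for H1.0 and with DAPI, and imaged at ×10 over six fields per well. The endpoint, H1.0 nuclear intensity or cell number, is shown as percent of the plate control using the median of replicates. Positional effects were smoothed for HCC1569 only.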
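Also: TDF denotes transformed human dermal fibroblasts of mesenchymal origin.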

Row | SMILES | cell number
1 | NCC(O)(CS(=O)(=O)O)c1ccc(Cl)cc1 (stereo unspecified) [2-Hydroxysaclofen] | 94.6
2 | O=C(O)c1ccc(O)c2ncccc12 [8-hydroxy-5-quinolinecarboxylic acid] | 99.2
3 | CCNC(=O)C1OC(n2cnc3c(N)nc(NCCc4ccc(CCC(=O)O)cc4)nc32)C(O)C1O.Cl (stereo unspecified) | 96
4 | COc1ccc2c(c1)c(CC(=O)N1CCOCC1)c(C)n2C(=O)c1ccc(Cl)cc1 | 104
5 | NC(=O)N1c2ccccc2C=Cc2ccccc21 [Carbamazepine] | 111 ± 1.5
6 | COc1cc2c(cc1OC)-c1cc3ccc(OC)c(OC)c3c[n+]1CC2.[Cl-] [Palmatine chloride] | 108
7 | O=c1cc(-c2ccc(O)c(O)c2)oc2cc(O)c(C3OC(CO)C(O)C(O)C3O)c(O)c12 (stereo unspecified) [Homoorientin] | 96.2
8 | CN(C)c1nc(N)c(C(=O)N=C(N)N)nc1Cl.Cl [5-(N,N-Dimethyl)amiloride hydrochloride] | 89.7
9 | OCC1=CC(O)C2C=COC(OC3OC(CO)C(O)C(O)C3O)C12 (stereo unspecified) [Aucubin] | 107
10 | CC1=NS(=O)(=O)c2cc(Cl)ccc2N1 [Diazoxide] | 111 ± 7.2
11 | O=C1NC(=O)C(c2c[nH]c3ccccc23)=C1c1c[nH]c2ccccc12 [Bisindolylmaleimide IV] | 119
12 | CCC(NC(C)C)C(O)c1ccc(O)c(O)c1.CS(=O)(=O)O (stereo unspecified) [Isotharine mesylate] | 112
13 | O=C1NC(=O)C(=Cc2ccc(-c3ccc(F)cc3O)o2)S1 | 104
14 | CN1CCc2cc(Cl)c(O)cc2C(c2ccccc2)C1.Cl (stereo unspecified) | 104
15 | CC(=O)C1(O)CCC2C3CCC4=CC(=O)CCC4(C)C3CCC21C (stereo not drawn) [17alpha-hydroxyprogesterone] | 98.3
16 | CC(C)C(=O)Nc1ccc([N+](=O)[O-])c(C(F)(F)F)c1 [Flutamide] | 66.1 ± 48
17 | CC(O)CCCC(O)C=CC1C(O)CC(O)C1CC=CCCCC(=O)O [19(R)-Hydroxy-prostaglandin F2a] | 101
18 | O=C(C=Cc1ccc(O)c(O)c1)c1ccc(O)cc1O [Butein] | 89.2

Row | SMILES | cell number
19 | [N-]=[N+]=Nc1ccc(C(=O)CSCC(NC(=O)CCC(N)C(=O)O)C(=O)NCC(=O)O)cc1 (stereo not drawn) [S-(p-Azidophenacyl)glutathione] | 105
20 | CCCCCC(O)C=CC=CCC=CC=CC(O)CCCC(=O)O (stereo unspecified) | 98.1
21 | CCCCC(C)(O)CC=CC1C(O)CC(=O)C1CCCCCCC(=O)OC (stereo unspecified) [Misoprostol] | 107
22 | O=C(O)c1cc(=O)c2c(Cl)cc(Cl)cc2[nH]1 [5,7-Dichlorokynurenic acid] | 98.6
23 | CC(CCc1ccc(O)cc1)NCCc1ccc(O)c(O)c1.Cl (stereo unspecified) [Dobutamine.HCl] | 111
24 | C#CC1(O)CCC2C3CCC4=Cc5oncc5CC4(C)C3CCC21C (stereo unspecified) [Danazol] | 98.36 ± 0.75
25 | COC(=O)C(N)Cc1ccc(Cl)cc1.Cl (racemic) [DL-p-Chlorophenylalanine methyl ester hydrochloride] | 92.3
26 | Cl.N=c1c[n+](N2CCOCC2)[n-]o1 [3-Morpholinosydnonimine hydrochloride] | 108
27 | CS(=O)(=O)N1CCN(Cc2cc3nc(-c4cccc5[nH]ncc45)nc(N4CCOCC4)c3s2)CC1 | 77.8
28 | C=CC1CN2CCC1CC2C(O)c1ccnc2ccc(OC)cc12.Cl.O (stereo unspecified) | 90.1
29 | CCC1C(=O)N(C)c2cnc(Nc3ccc(C(=O)NC4CCN(C)CC4)cc3OC)nc2N1C1CCCC1 (stereo unspecified) | 32.4
30 | Oc1cc2c(cc1O)CN(C(=S)NCCc1ccc(Cl)cc1)CCC2 [Capsazepine] | 112
31 | Cl.O=C(OCCN1CCOCC1)C1(c2ccccc2)CCCCC1 | 111
32 | CN(c1ncccc1CNc1nc(Nc2ccc3c(c2)CC(=O)N3)ncc1C(F)(F)F)S(C)(=O)=O | 32.3
33 | O=c1c(O)c(-c2ccc(O)cc2O)oc2cc(O)cc(O)c12 [Morine] | 109
34 | CCCCCCCCCCCCCCCCCCOCC(COP(=O)([O-])OCC[N+](C)(C)C)OC(C)=O (stereo unspecified) | 115
35 | CCCCC=CCCCCCCCC(=O)O [9(E)-Tetradecenoic acid] | 106
36 | CN(N=O)C(=O)NC1C(O)OC(CO)C(O)C1O (stereo unspecified) [Streptozocin] | 102
